Test results: PubChem BioAssay (Tox21)
Results filed as inconclusive are left out. Values without a mark were called inactive. Activity calls are given as the source filed them. Calls come from the whole dose curve; as a rule, active = well fitted cell-killing curve with a large enough effect in the repeat runs; inconclusive = weak or mixed curves, or effect the other way; inactive = no such curve, though single readings can be large or run the other way.
% is set by controls: 0 for no effect and ±100 for the full control effect; potency is the fitted concentration of half-maximal effect.

Assay: Caspase-3/7 induction in CHO-K1 cells by small molecules, qHTS cell viability counter screen (AID 1346979); note: nearly all actives have a fitted effect of over 35% in size
Settings: CellTiter-Fluor fluorescence, 17 h; series mostly up to 92.4 µM; activity change, negative = cytotoxicity: at the top concentration
Text: National Center for Advancing Translational Sciences [NCATS]
NIH Chemical Genomics Center [NCGC]
U.S. Environmental Protection Agency [EPA]
National Institutes of Environmental Health Sciences [NIEHS]
National Toxicology Program [NTP]
U.S. Food and Drug Administration [FDA]
Apoptosis is a process of programmed cell death and plays a central role in the development of multicellular organisms. It is a highly regulated process and induces cell death by activating caspases, which are the members of cysteine aspartic acid-specific protease (caspase) family. Caspases involved in apoptosis are classified by their mechanism of action as initiator caspases (caspase-2, -8, -9 and -10) and executioner caspases (caspase-3, -6, and -7). Inhibition of apoptosis results in number of cancers, autoimmune diseases, inflammatory diseases and viral infection. To identify small molecule compounds that induce apoptosis, a homogeneous, luminescent Caspase-Glo 3/7 assay was used. Wild type CHO-K1 cells were used to screen Tox21 libraries for identifying caspase-3/7 activity inducers. Also cytotoxicity of the compounds was tested in parallel by measuring the cell viability using CellTiter-Fluor assay system in the same wells.
Tox21 Assay Protocol Summary:
CHO-K1 cells were dispensed at 1,500 per well in 5uL of culture medium into white solid bottom 1536-well plates (Corning Life Sciences, Corning, NY) using a Multidrop Combi (Thermo Scientific, Waltham, MA) dispenser. The assay plates were incubated at 37 C and 5% CO2 for 5hr, and then 23nL of compounds dissolved in DMSO and positive control were transferred using a Pintool station (Wako, San Diego, CA). The assay plates were incubated at 37C and 5% CO2 for 17hr. For cytotoxicity read, after 16hr incubation at 37C, 1uL CellTiter-Fluor reagent (Promega Corporation, Madison, WI) was added to each well of the assay plates using Flying Reagent Dispenser (FRD, Aurora Discovery, San Diego, CA). After 1hr incubation at 37C and 5% CO2, the fluorescence signal was quantified using a ViewLux plate reader (PerkinElmer, Shelton, CT).
In the case of `c1cc(OCC2CO2)cc(OCC2CO2)c1` (stereo not given), the Potency is reported as 60.6 µM (active).
For `CCCCCCCCCCCCCCCC`, the “activity change, negative = cytotoxicity” value was 9.62%.
In the case of `O=C(O)Cc1ccc(OCCNC[C@H](O)c2ccccc2)cc1`, the “activity change, negative = cytotoxicity” value is reported as -0.101% [at 42.5 µM].
With `C/C=C/CO` the “activity change, negative = cytotoxicity” value was 8.52%.
In the case of `C=C(C)CCCC`, the “activity change, negative = cytotoxicity” value is reported as -2.38%.
In the case of `COc1ccccc1C=O`, the “activity change, negative = cytotoxicity” value is reported as 0.311%.
In the case of `CC1CNCC(C)O1` (stereo not given), the “activity change, negative = cytotoxicity” value is reported as 9.31%.
With `c1ccc2c(c1)CCC2` the “activity change, negative = cytotoxicity” value was -0.24%.
With `Cn1cnc2ncnc(N)c21` the “activity change, negative = cytotoxicity” value was 5.91% [at 42.5 µM].
For `[O]=[Zr]`, the “activity change, negative = cytotoxicity” value was -2.4%.
With `Cc1ccc(-n2[nH]c(C)c(N=Nc3cccc(-c4cccc(C(=O)O)c4)c3O)c2=O)cc1C` the Potency was 26.6 µM (active).
With `C/C=C/C=N/NC(=O)c1ccncc1` the “activity change, negative = cytotoxicity” value was -0.26% [at 42.5 µM].
With `Clc1ccccc1CN1CCc2sccc2C1` the “activity change, negative = cytotoxicity” value was 2.5% [at 42.5 µM].
For `CC(C)(C)c1cc(CCC(=O)NCCCCCCNC(=O)CCc2cc(C(C)(C)C)c(O)c(C(C)(C)C)c2)cc(C(C)(C)C)c1O`, the “activity change, negative = cytotoxicity” value was -1.74%.
With `CC[N+](CC)(CC)Cc1ccccc1` the “activity change, negative = cytotoxicity” value was 3.68%.
In the case of `C[Si](C)(C)Cl`, the “activity change, negative = cytotoxicity” value is reported as -1.87%.
With `CN1[C@@H]2CC[C@@H]1CC(OC(=O)C(CO)c1ccccc1)C2` (stereo not given in full) the “activity change, negative = cytotoxicity” value was 5.2% [at 42.5 µM].
With `CCCCCCCCCC(=O)N(C)C` the “activity change, negative = cytotoxicity” value was 5%.
For `CCc1cccc(CC)c1N(COC)C(=O)CS(=O)(=O)O`, the “activity change, negative = cytotoxicity” value was 5.62%.
With `Cc1nc(Nc2ncc(C(=O)Nc3c(C)cccc3Cl)s2)cc(N2CCN(CCO)CC2)n1` the Potency was 13.3 µM (active).
In the case of `CC(=O)C=O`, the “activity change, negative = cytotoxicity” value is reported as 4.6%.
In the case of `O=C1OC(=O)c2ccc3c4c(ccc1c24)C(=O)OC3=O`, the “activity change, negative = cytotoxicity” value is reported as 0.295%.
For `Cc1cccc(N(C)C)c1`, the “activity change, negative = cytotoxicity” value was -0.586%.
With `CNC(=O)c1cc(Oc2ccc(NC(=O)Nc3ccc(Cl)c(C(F)(F)F)c3)cc2)ccn1` the Potency was 26.6 µM (active).
With `O=C(NO)c1ccccc1` the Potency was 65.3 µM (active).
In the case of `Cc1ccc2ccc3cccc4ccc1c2c34`, the “activity change, negative = cytotoxicity” value is reported as -0.286%.
Compound `CCCCCCCCCCCCCCCCCO` has an activity change, negative = cytotoxicity of 11.2% [at 19 µM].
With `COC(=O)CC(C)CCC=C(C)C` (stereo not given) the “activity change, negative = cytotoxicity” value was 7.19%.
In the case of `NC(=O)c1ccccc1N`, the “activity change, negative = cytotoxicity” value is reported as 0.828%.
With `ClC/C=C\CCl` the “activity change, negative = cytotoxicity” value was 3.08%.
In the case of `C/C=C/C(=O)C1=C(C)CCCC1(C)C`, the “activity change, negative = cytotoxicity” value is reported as -5.21%.
For `CC1CCCNC1` (stereo not given), the “activity change, negative = cytotoxicity” value was -0.224%.
For `CCCC(C)CCC(C)=O` (stereo not given), the “activity change, negative = cytotoxicity” value was 4.17%.
For `O=c1cccc[nH]1`, the “activity change, negative = cytotoxicity” value was 5.29%.
For `O=C1c2c(O)ccc(O)c2C(=O)c2c(NCCNCCO)ccc(NCCNCCO)c21`, the Potency was 10.6 µM (active).
With `CO[Si](CCC1CCC2OC2C1)(OC)OC` (stereo not given) the “activity change, negative = cytotoxicity” value was 3.15%.
For `CCN(CC)c1cccc(C)c1`, the “activity change, negative = cytotoxicity” value was -1.8%.
For `CC1(C)C(=O)N(CO)C(=O)N1CO`, the “activity change, negative = cytotoxicity” value was 7.77%.
With `COc1cc(C(=O)NS(=O)(=O)c2ccccc2C)ccc1Cc1cn(C)c2ccc(NC(=O)OC3CCCC3)cc12` the “activity change, negative = cytotoxicity” value was -0.879% [at 42.5 µM].
With `CN(C)c1ccc(N=NS(=O)(=O)O)cc1` the Potency was 33.8 µM (active).
